# Only a selection was taken, and the strongest signals are over-represented in it overall.
# B1: CwpV (Clostridium difficile), B6EFG6 (protein)
# chain: MKIPKKIAAMLTVTMIAGSSTAGIASAQTVATNLTGQERYETAVKISQDGWKNADEVVIVNDSSIADALSATPFAKAKNAPILLTSKDKLNDKTKAEIQRLKAKKVYLIGGTSVLSTNIEKEIKDLKISFERISGAERYQTSLELAKKLDAISDVKKIAVVNGEKGLADAVSVGAPAAQNNMPVILADSKNGTAVADKFIKDAGITQSYVVGGESSISEAVKNKLPNSTRLGGTDRNDTNAKVIKEFYKKTDLKNAYVTKDGMNKQDQLIDALAVGVLGAKNQSPVVLVGKNLSASQKSLVNSKSFDKITKVGGNGNETAFNEMKSLQEVKTVEAKTISELKSAIDKATANDVINFKPTSEVKEAFTIQTDKAVTVNLNGTYTKTVTINMPNGDVNNYAKVDDVVIDDVKDGTFVNYGKITNLKVNDKNGAKIENNSKGEIGSLTVASGASQVKVTNGGKITTVTNNSKGTTIDNKGTISSVKGDNSPTISGNSPSSNSSGGSSSSGGSSGGSSGGSSSSKVGQIKFSATDKQIKMASGDKTVDPSDNTYILKLTNGTVKDGDVKANVKVAGLPSGLDYTAVGNRSANTITITVSGTTSQSIQNDLNNVSVLVKAGAVSGTGATDSIANTTFEIKKYVAAPAVGQLTFDATDKQIKMASGDKTVDPSDDTYVLTLTKGTAKDGDIKANVEVTGLPSGLDYTAEGDSSANTITIPVSGTASPAVQTDLDNVSVLVKAGAVSETTATDSAANATFEVKKYVAPAVGQLTFDATDKQIKMASGDKTVDPSDDTYVLTLTKGTAKDGDIKANVEVTGLPSGLDYTAEGDSSANTITITVSGTASQAVQTDLDNVSVLVKAGAVSETTATDSAANATFEVKKYVAPAIGQLTFDATDKQIKMASGDKTVDPSDDTYVLTLTKGTAKDGDIKANVEVTGLPSGLDYTAEGDSSANTITITVSGTASQAVQTDLDNVSVLVKAGAVSETTATDSAANATFEVKKHASDPISTIGKISSGLSSLFNILK
# Experiments:
# Assay in all cases: glycan array binding signal (z-score within array); higher = stronger binding
# Conditions in all cases: glycan notation: IUPAC condensed, linker removed
# [1] = molecular target: Fuc(a1-2)Gal(b1-3)GalNAc(b1-3)Gal(a1-4)Gal(b1-4)Glc
# Summary of the method: (§1)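 Arrays were curated from the Consortium for Functional Glycomics database, 3228 in total, and kept only where the protein sequence was available. Binding is expressed as a within-array Z-score. This score was averaged across arrays of the same protein sequence at different concentrations or buffers and across linkers, and negative values can be read as non-binding.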
# [2] = molecular target: Fuc(a1-2)Gal(b1-3)[Fuc(a1-4)]GlcNAc(b1-3)[Gal(b1-4)GlcNAc(b1-6)]Gal(b1-4)Glc
# Summary of the method: as §1
# [3] = molecular target: Fuc(a1-2)Gal(b1-4)[Fuc(a1-3)]GlcNAc(b1-3)GalNAc
# Summary of the method: as §1
# [4] = molecular target: Fuc(a1-2)[GalNAc(a1-3)]Gal(b1-4)GlcNAc(b1-2)Man(a1-3)[Fuc(a1-2)[GalNAc(a1-3)]Gal(b1-4)GlcNAc(b1-2)Man(a1-6)]Man(b1-4)GlcNAc(b1-4)GlcNAc
# Summary of the method: as §1
# [5] = molecular target: Fuc(a1-2)[GalNAc(b1-3)]Gal
# Summary of the method: as §1
# [6] = molecular target: Fuc(a1-3)[Gal(b1-4)]GlcNAc(b1-2)Man(a1-3)[Fuc(a1-3)[Gal(b1-4)]GlcNAc(b1-2)Man(a1-6)]Man(b1-4)GlcNAc(b1-4)GlcNAc
# Summary of the method: as §1
# [7] = molecular target: Fuc(a1-3)[Gal(b1-4)]GlcNAc(b1-3)GalNAc
# Summary of the method: as §1
# [8] = molecular target: Gal(a1-3)Gal(b1-3)GlcNAc(b1-2)Man(a1-3)[Gal(a1-3)Gal(b1-3)GlcNAc(b1-2)Man(a1-6)]Man(b1-4)GlcNAc(b1-4)GlcNAc
# Summary of the method: as §1
# [9] = molecular target: Gal(a1-3)Gal(b1-3)[Fuc(a1-4)]GlcNAc(b1-2)Man(a1-3)[Gal(a1-3)Gal(b1-3)[Fuc(a1-4)]GlcNAc(b1-2)Man(a1-6)]Man(b1-4)GlcNAc(b1-4)GlcNAc
# Summary of the method: as §1
# Gal(a1-4)Gal(b1-4)GlcNAc = molecular target: Gal(a1-4)Gal(b1-4)GlcNAc
# Summary of the method: as §1
# [10] = molecular target: Gal(a1-4)Gal(b1-4)GlcNAc(b1-2)Man(a1-3)[Gal(a1-4)Gal(b1-4)GlcNAc(b1-2)Man(a1-6)]Man(b1-4)GlcNAc(b1-4)GlcNAc
# Summary of the method: as §1
# [11] = molecular target: Gal(a1-4)Gal(b1-4)GlcNAc(b1-3)Gal(b1-4)Glc
# Summary of the method: as §1
# Gal(b1-3)Gal(b1-4)GlcNAc = molecular target: Gal(b1-3)Gal(b1-4)GlcNAc
# Summary of the method: as §1
# [12] = molecular target: Gal(b1-3)GlcNAc(b1-3)Gal(b1-3)GlcNAc
# Summary of the method: as §1
# [13] = molecular target: Gal(b1-3)GlcNAc(b1-3)Gal(b1-4)GlcNAc
# Summary of the method: as §1
# [14] = molecular target: Gal(b1-3)[Neu5Ac(a2-6)]GalNAc
# Summary of the method: as §1
# [15] = molecular target: Gal(b1-4)GlcNAc(b1-2)Man(a1-3)[Man(a1-6)]Man(b1-4)GlcNAc(b1-4)GlcNAc
# Summary of the method: as §1
# [16] = molecular target: Gal(b1-4)GlcNAc(b1-3)[Gal(b1-4)GlcNAc(b1-6)]GalNAc
# Summary of the method: as §1
# Gal3S(b1-4)Glc = molecular target: Gal3S(b1-4)Glc
# Summary of the method: as §1
# [17] = molecular target: GalNAc(b1-3)Gal(a1-4)Gal(b1-4)GlcNAc(b1-3)Gal(b1-4)Glc
# Summary of the method: as §1
# [18] = molecular target: GalNAc(b1-3)Gal(a1-6)Gal(b1-4)Glc
# Summary of the method: as §1
# GlcA(b1-3)GlcNAc = molecular target: GlcA(b1-3)GlcNAc
# Summary of the method: as §1
# [19] = molecular target: GlcNAc(a1-4)Gal(b1-4)GlcNAc
# Summary of the method: as §1
# [20] = molecular target: GlcNAc(a1-4)Gal(b1-4)GlcNAc(b1-3)Gal(b1-4)[Fuc(a1-3)]GlcNAc(b1-3)Gal(b1-4)[Fuc(a1-3)]GlcNAc
# Summary of the method: as §1
# [21] = molecular target: GlcNAc(b1-2)Man(a1-3)[GlcNAc(b1-2)Man(a1-6)]Man(b1-4)GlcNAc(b1-4)GlcNAc
# Summary of the method: as §1
# [22] = molecular target: GlcNAc(b1-2)[GlcNAc(b1-4)]Man(a1-3)[GlcNAc(b1-4)][GlcNAc(b1-2)Man(a1-6)]Man(b1-4)GlcNAc(b1-4)GlcNAc
# Summary of the method: as §1
# [23] = molecular target: GlcNAc(b1-3)Gal(b1-3)GalNAc
# Summary of the method: as §1
# GlcNAc(b1-3)Gal(b1-4)Glc = molecular target: GlcNAc(b1-3)Gal(b1-4)Glc
# Summary of the method: as §1
# GlcNAc(b1-3)GalNAc = molecular target: GlcNAc(b1-3)GalNAc
# Summary of the method: as §1
# [24] = molecular target: GlcNAc(b1-4)GlcNAc(b1-4)GlcNAc(b1-4)GlcNAc(b1-4)GlcNAc(b1-4)GlcNAc
# Summary of the method: as §1
# [25] = molecular target: GlcNAc(b1-4)[GlcNAc(b1-6)]GalNAc
# Summary of the method: as §1
# [26] = molecular target: Neu5Ac(a2-3)Gal(b1-3)GalNAc(b1-3)Gal(a1-4)Gal(b1-4)Glc
# Summary of the method: as §1
# [27] = molecular target: Neu5Ac(a2-3)Gal(b1-3)GalNAc(b1-4)[Neu5Ac(a2-3)]Gal(b1-4)Glc
# Summary of the method: as §1
# [28] = molecular target: Neu5Ac(a2-3)Gal(b1-3)GlcNAc(b1-3)Gal(b1-3)GlcNAc
# Summary of the method: as §1
# [29] = molecular target: Neu5Ac(a2-3)Gal(b1-3)[Fuc(a1-4)]GlcNAc(b1-3)Gal(b1-3)[Fuc(a1-4)]GlcNAc
# Summary of the method: as §1
# [30] = molecular target: Neu5Ac(a2-3)Gal(b1-4)[Fuc(a1-3)]GlcNAc(b1-3)Gal(b1-4)GlcNAc
# Summary of the method: as §1
# [31] = molecular target: Neu5Ac(a2-6)Gal(b1-3)GlcNAc(b1-3)[Gal(b1-4)GlcNAc(b1-6)]Gal(b1-4)Glc
# Summary of the method: as §1
# [32] = molecular target: Neu5Ac(a2-6)Gal(b1-4)GlcNAc(b1-2)Man(a1-3)[GlcNAc(b1-2)Man(a1-6)]Man(b1-4)GlcNAc(b1-4)GlcNAc
# Summary of the method: as §1
# [33] = molecular target: Neu5Ac(a2-6)Gal(b1-4)GlcNAc(b1-3)GalNAc
# Summary of the method: as §1
# [34] = molecular target: Neu5Ac9Ac(a2-6)Gal(b1-4)GlcNAc
# Summary of the method: as §1
# Neu5Gc(a2-3)Gal(b1-4)Glc = molecular target: Neu5Gc(a2-3)Gal(b1-4)Glc
# Summary of the method: as §1
# [35] = molecular target: Neu5Gc(a2-3)Gal(b1-4)GlcNAc
# Summary of the method: as §1
# [36] = molecular target: Neu5Gc(a2-6)Gal(b1-4)GlcNAc
# Summary of the method: as §1
# Neu5Gc(a2-6)GalNAc = molecular target: Neu5Gc(a2-6)GalNAc
# Summary of the method: as §1
binder,measurement,setting,value
B1,glycan array binding signal (z-score),[1],2.48
same,glycan array binding signal (z-score),[2],0.041
same,glycan array binding signal (z-score),[3],0.596
same,glycan array binding signal (z-score),[4],-0.032
same,glycan array binding signal (z-score),[5],-0.249
same,glycan array binding signal (z-score),[6],-0.175
same,glycan array binding signal (z-score),[7],0.07
same,glycan array binding signal (z-score),[8],0.365
same,glycan array binding signal (z-score),[9],0.538
same,glycan array binding signal (z-score),Gal(a1-4)Gal(b1-4)GlcNAc,2.24
same,glycan array binding signal (z-score),[10],9.72
same,glycan array binding signal (z-score),[11],2.79
same,glycan array binding signal (z-score),Gal(b1-3)Gal(b1-4)GlcNAc,-0.025
same,glycan array binding signal (z-score),[12],-0.249
same,glycan array binding signal (z-score),[13],0.622
same,glycan array binding signal (z-score),[14],-0.248
same,glycan array binding signal (z-score),[15],-0.26
same,glycan array binding signal (z-score),[16],-0.34
same,glycan array binding signal (z-score),Gal3S(b1-4)Glc,-0.29
same,glycan array binding signal (z-score),[17],6.4
same,glycan array binding signal (z-score),[18],2.68
same,glycan array binding signal (z-score),GlcA(b1-3)GlcNAc,8.78
same,glycan array binding signal (z-score),[19],-0.192
same,glycan array binding signal (z-score),[20],0.469
same,glycan array binding signal (z-score),[21],-0.124
same,glycan array binding signal (z-score),[22],-0.317
same,glycan array binding signal (z-score),[23],-0.217
same,glycan array binding signal (z-score),GlcNAc(b1-3)Gal(b1-4)Glc,-0.297
same,glycan array binding signal (z-score),GlcNAc(b1-3)GalNAc,-0.322
same,glycan array binding signal (z-score),[24],1.05
same,glycan array binding signal (z-score),[25],-0.284
same,glycan array binding signal (z-score),[26],11.2
same,glycan array binding signal (z-score),[27],-0.101
same,glycan array binding signal (z-score),[28],-0.328
same,glycan array binding signal (z-score),[29],0.484
same,glycan array binding signal (z-score),[30],0.368
same,glycan array binding signal (z-score),[31],-0.21
same,glycan array binding signal (z-score),[32],-0.249
same,glycan array binding signal (z-score),[33],0.056
same,glycan array binding signal (z-score),[34],-0.322
same,glycan array binding signal (z-score),Neu5Gc(a2-3)Gal(b1-4)Glc,-0.229
same,glycan array binding signal (z-score),[35],-0.046
same,glycan array binding signal (z-score),[36],-0.292
same,glycan array binding signal (z-score),Neu5Gc(a2-6)GalNAc,-0.29

# Source: the supplement of paper PMC8728848
